GLP1R ag = activates the human GLP-1 receptor. Potency, µM (doses to about 45.6 µM), actives largely listed as activators. HEK293 GLP-1R CRE-luciferase, luminescence, 4-6 h; cells express a hypersensitive GLP-1R form. 380,000 compounds, 0.007% hits. P43220
Target sequence (P43220 whole entry, looked up): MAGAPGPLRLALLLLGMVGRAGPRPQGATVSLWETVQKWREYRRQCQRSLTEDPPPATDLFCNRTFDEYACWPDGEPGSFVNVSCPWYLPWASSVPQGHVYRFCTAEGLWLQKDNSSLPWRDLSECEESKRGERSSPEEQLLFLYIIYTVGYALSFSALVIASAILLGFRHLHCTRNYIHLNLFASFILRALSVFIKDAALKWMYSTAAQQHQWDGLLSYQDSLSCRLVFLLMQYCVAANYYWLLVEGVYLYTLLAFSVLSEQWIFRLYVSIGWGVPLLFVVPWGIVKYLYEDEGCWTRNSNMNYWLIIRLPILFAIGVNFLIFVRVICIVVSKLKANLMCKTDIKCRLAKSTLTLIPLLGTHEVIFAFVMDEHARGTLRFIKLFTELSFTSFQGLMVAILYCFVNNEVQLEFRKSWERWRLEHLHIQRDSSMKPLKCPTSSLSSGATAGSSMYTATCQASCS
HepG2 viability = HepG2 cytotoxicity, counter-screen for TGF-b inhibitors; Potency, µM (series often up to 46.1 µM), actives largely listed as cytotoxic; 410,000 compounds, 0.76% hits; AID 588856; HepG2 CAGA-GFP viability, ATP luminescence, 18 h
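HepG2 CAGA-GFP cells (1000/well, DMEM with 1% FBS) received compound, then TGF-beta at 500 pg/mL final, and were incubated 18 hours at 37 degrees C. Viability was read by CellTiter-Glo luminescence. Media-only wells were set as complete cell-killing and DMSO as no toxicity.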
ATXN viability = cell viability loss in ATXN counter-screen; 400,000 compounds, 0.49% hits; S2 cells (HEK-293 line with an ATXN2-luciferase reporter) viability, CellTiter-Fluor protease fluorescence, 24 h; Potency, µM (highest dose often 56.7 µM), most hits filed as cytotoxic; further: nearly all actives have a fitted effect of over 40% in size
TGFb inhibitor = blocks TGF-b signaling. Potency, µM (series often up to 46.1 µM), actives largely listed as inhibitors. 410,000 compounds, 1.2% hits. AID 588855. HepG2 CAGA-GFP TGF-b/SMAD3 reporter, GFP fluorescence, 18 h; TGF-beta stimulated, 500 pg/mL final; further: nearly all actives have a fitted effect of over 65% in size
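HEPG2 CAGA-GFP cells (1000/well, DMEM with 1% FBS) were pre-incubated 2 h at 37 degrees C, given compound by pin tool, then stimulated with TGF-beta at 500 pg/mL final for 18 h before per-cell GFP fluorescence imaging.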
ATXN2 expr inh = inhibitors of ATXN2 expression; AID 1745845; Potency, µM (titrated, usually from 57 µM), actives largely listed as inhibitors; HEK-293 ATXN2-luciferase reporter, luminescence, 24 h; 360,000 compounds, 0.72% hits; further: nearly all actives have a fitted effect of over 55% in size
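ATXN2-luciferase reporter cells (luciferase flanked by upstream and downstream ATXN2 gene portions) were treated 24 h at 37 °C with compounds at up to 57 uM. SteadyGlo luminescence gave expression; GF-AFC fluorescence gave viability.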
GLP1R inv ag = inverse agonists of human GLP-1 receptor. 410,000 compounds, 1.6% hits. Potency, µM (series often up to 38.3 µM), hits mostly inhibitors. HEK293 GLP-1R CRE-luciferase, luminescence, 24 h; GLP-1R form is constitutively active; further: nearly all actives have a fitted effect of over 55% in size
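Readout was luciferase luminescence, measured 12 min after detection reagent at room temperature. Beforehand, GLP-1R reporter HEK293 cells had sat 12 h, then received compounds for 24 hr at 37 deg C.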
Numbers stand for hits; i = inactive; ? = inconclusive; nt = no result shown; ! = not confirmed by another sample; [ ] = another dose, or the depositor's remark. Compounds with a hit are over-represented: about 3.7% of the library has one in this group of screens. The call rests on the fitted dose curve; in most records, active means well fitted curve in the direction sought with a large enough effect; inconclusive means small, poorly fitted or top-dose-only effect, or another doubt; inactive means no such curve, though single readings can be large; an effect the other way counts as inactive or inconclusive.

SMILES | GLP1R ag | HepG2 viability | ATXN viability | TGFb inhibitor | ATXN2 expr inh | GLP1R inv ag
CC(C)(C)c1cc(C(=O)NC2CC2)n(Cc2ccc(F)cc2)n1 | i | i | i | i | i | ?
O=C(Nc1ccc(S(=O)(=O)N2CCCC2)cc1)c1ccc([N+](=O)[O-])o1 | i | 12.6µM | nt | ? | ? | ?
CC1(C)N=C(N)N=C(N)N1c1cccc(C#N)c1 | i | 2µM | i | i | i | ?
c1ccc(Oc2nc(Oc3ccccc3)nc(N3CCOCC3)n2)cc1 | i | i | i | i | i | 7.9µM
C[C@H](CSC(=O)c1ccccc1)C(=O)N1C[C@@H](Sc2ccccc2)C[C@H]1C(=O)O | nt | nt | i | nt | nt | nt
COc1ccc2[nH]c(S(=O)Cc3ncc(C)c(OC)c3C)nc2n1 (stereo not given) | i | nt | i | nt | i | nt
CCOCCOC(=O)c1[nH]c2c(c1C)C(=O)CC(c1ccccc1)C2 (stereo not given) | i | i | ? | ? | i | i
O=C(CCl)Nc1cc(-c2ccccc2)nn1-c1ccccc1 | i | i | 31.6µM | ? | ? | ?
CCC(CC)NCc1ccc2c(c1)c1ccccc1n2CC | i | i | ? | ? | nt | 4.5µM
CS(=O)(=O)c1ccc(C(=O)OCC(=O)Nc2ccc(OC(F)(F)F)cc2)cc1[N+](=O)[O-] | nt | i | nt | ? | nt | nt
CCOc1ccc(CN(C)c2nc(-c3cccnc3)nc3ccccc23)cc1OC | ? | i | ? | ? | 19µM | ?
Cc1cc(Cl)ccc1NNC(=O)c1c(C)noc1C | i | i | i | ? | i | 1.4µM
CCOc1ccc(NC(=O)c2cnn(-c3ccc(C)c(Cl)c3)c2C2CCNCC2)cc1 | i | i | i | i | i | 8.9µM
O=S1(=O)Nc2c(cc(Cl)c3ccc(Cl)nc23)-c2ccccc21 | nt | i | nt | i | nt | nt
CCn1c(C)c(C)c2cc(C(=O)NCC(C)c3ccccc3)ccc21 (stereo not given) | nt | i | nt | i | nt | ?
O=C(CC1C(=O)N(c2ccccc2)C(=O)N1CCC1=CCCCC1)Nc1ccc(F)cc1 (stereo not given) | nt | i | ? | 11µM | i | 10µM
Cc1ccc(CCNC(=O)CCCn2c(=O)c3cccn3c3ccc(F)cc32)cc1 | nt | i | nt | ? | nt | i
Cc1nc(NC(=O)/C=C/c2ccccc2)n[nH]1 | i | i | i | 12.6µM | i[11.3 µM] | i
Cc1c(C(=O)NCCC2CCCN2C)cnn1-c1nccc(-c2ccccc2F)n1 (stereo not given) | nt | nt | i | nt | nt | nt
Cc1cccc(C=NNc2cc(N3CCOCC3)nc(OCCc3ccccn3)n2)c1 | nt | nt | nt | nt | 0.97µM | nt
O=C(NCCc1ccccc1)c1ccc2c(c1)OCCO2 | i | i | i | i | 2.51µM | ?
COc1ccc(OC)c(Nc2c3ccccc3nc3ccccc23)c1 | i | i | 14µM | 13µM | 11µM | 11µM
CC(=O)N1CCc2cc(Br)cc(S(=O)(=O)CCC(=O)N3CCN(c4ccc(F)cc4)CC3)c21 | i | i | i | ? | i | i
CCOc1ccccc1N1CCN(C(=S)NC(=O)C23CC4CC(CC(C4)C2)C3)CC1 | i | i | i | ? | ? | ?
CCN(c1ccccc1)C(CNS(=O)(=O)c1ccccc1)c1ccccc1 (stereo not given) | nt | i | ? | 16µM | ? | 10µM
SMILES | GLP1R ag | HepG2 viability | ATXN viability | TGFb inhibitor | ATXN2 expr inh | GLP1R inv ag
Cn1ncc2c(Nc3ccc(Cl)c(Cl)c3)ncnc21 | i | i | ? | i | nt | i
COc1cc(OC)c(NC(=O)c2c(C)nn(-c3ccc(C)cc3)c2-n2cccc2)cc1Cl | i | i | i | i | i | i
CCOC(=O)CSc1cccc2cccnc12 | i | 8.91µM | ? | ? | 20µM | ?
CO/N=C(\C(=O)O)c1csc(NC(=O)CCl)n1 | nt | nt | i | nt | i | nt
O=C(NCc1ccc2c(c1)OCO2)c1nc(S(=O)(=O)Cc2ccccc2F)ncc1Cl | i | 15.8µM | nt | 11.2µM | nt | ?
COc1ccccc1C(=O)NCCc1csc(-c2ccc(C(F)(F)F)cc2)n1 | nt | i | nt | 8.9µM | nt | ?
N=C1N=C(N)c2cc3ccccc3cc21 | i | nt | 32µM | nt | 18µM | nt
C=CCn1c(SCC(=O)NCc2ccco2)nnc1-c1cccc(N(C)C)c1 | nt | i | nt | ? | nt | nt
CN(C)CCOc1ccc(C(=C(CCCl)c2ccccc2)c2ccccc2)cc1 | nt | nt | nt | nt | i | nt
Cc1ccnc(Nc2nc(-c3ccc(O)cc3)cs2)c1 | i | i | i | i | i | i
Nc1cc(N)cc(N)c1 | nt | i | nt | i | nt | nt
CCCCN(CC)C(=O)Cn1nc(C)c2c(C)n(-c3ccccc3)nc2c1=O | nt | i | i | i | i | i
CSc1ccc2c(c1)[C@H](N1CCN(C)CC1)Cc1ccccc1S2 | nt | nt | i | nt | nt | nt
CC(=O)c1c2c3c(c(Br)ccc3n(C)c1=O)C(=O)c1ccccc1-2 | i | i | ? | i | i | i
Cc1cc(C(=O)Nc2cccc(F)c2)c2c(C)nn(-c3cccc(Cl)c3C)c2n1 | nt | i | i | i | i | i
O=C(N/N=C(\c1ccccc1)c1cccnc1)c1ccc(O)cc1 | i | i | i | i | i | i
COc1ccc(/C=C/c2cc(C(=O)O)c3ccccc3n2)cc1 | i | i | i | i | 2.24µM | ?
Nc1ncc(S(=O)(=O)Nc2ccc(F)cc2F)cn1 | nt | i | nt | i | nt | i
N#CC(c1ccc([N+](=O)[O-])cc1)C(CC(=O)c1ccccc1)c1ccccc1 (stereo not given) | i | i | i | ? | i | 11.2µM
O=C(NCCc1ccc(F)cc1)C(=O)NCC(c1ccc2c(c1)OCO2)N1CCOCC1 (stereo not given) | nt | i | nt | i | nt | i
COc1ccc(-c2nc(N/N=C(\C)c3ccc(O)cc3)c3ccccc3n2)cc1 | i | i | ? | 14.1µM | ? | i
CC(=O)NCCCS(=O)(=O)O | i | nt | nt | nt | nt | nt
Cc1ccc(C(=O)OCC(=O)NCc2cccc(Cl)c2)cc1S(=O)(=O)N1CCCCC1 | i | i | i | i | i | 5µM
CC1CCC(C(C)C)C(OC(=O)COC(=O)c2cccn2C)C1 (stereo not given) | i | i | i | i | i | 10µM
O=C(CN1CCNCC1)NC1CCCCC1 | i | nt | i | nt | i | nt
CC1CCc2c(sc(NC(=O)CSc3ncn[nH]3)c2C#N)C1 (stereo not given) | i | i | i | i | 0.34µM | i
Cc1ccc(C)c(OCCC(=O)N2CCN(S(=O)(=O)c3cc(C)ccc3C)CC2)c1 | i | i | i | i | i | 11µM
